# Experimental data reported in PubChem BioAssay.
# Unmarked numbers belong to inactive results. Some of the results follow. Activity calls are given as the source filed them.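 Rule for the calls, unless noted: active = mean inhibition above 46.5%, the solvent-only control mean plus 3 SD; inactive = the rest.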
# How the values were obtained:
# [1] = StAR promoter reporter inhibitors, counter-screen for LRH-1 inverse agonist project, cell-based, luminescence, high throughput (AID 651611; in the data active = inhibition above about 28%); details: StAR promoter luciferase reporter counterscreen, at 3.6 µM, stronger effect = higher value
# [2] = target: Nuclear receptor subfamily 5 group A member 2 (Homo sapiens) (UniProt O00482); test: NR5A2 activity suppression in reporter cells – cell-based, luminescence, confirmation (AID 651613; in the data active = inhibition above about 42%); details: cell-based LRH-1 luciferase reporter, inverse agonism; at 3.6 µM; stronger effect = higher value
# [3] = target: Steroidogenic factor 1 (Homo sapiens) (UniProt Q13285); test: inverse agonism at SF1 nuclear receptor – cell-based, luminescence, high throughput, counter-screen for LRH-1 inverse agonist project (AID 651614; in the data active = inhibition above about 44%); details: cell-based SF1 luciferase reporter, at 3.6 µM, stronger effect = higher value
# [4] = compounds suppressing VP16-driven luciferase signal – cell-based, luminescence, high throughput, counter-screen for LRH-1 inverse agonist project (AID 651615; in the data active = inhibition above about 33%); details: Gal4-VP16 luciferase reporter cells, at 3.6 µM, stronger effect = higher value
# [5] = tested on: transactivating tegument protein VP16 (Human herpesvirus 1); test: compounds suppressing VP16-driven luciferase signal – cell-based, luminescence, single concentration, counter-screen for SRC2 inhibitor project (AID 652007; in the data active = inhibition above about 36%); details: cell-based VP16 transactivation luciferase reporter, at 8.9 µM, stronger effect = higher value
# [6] = target: Nuclear receptor coactivator 2 (Homo sapiens) (UniProt Q15596); test: inhibition of GAL4-SRC2 driven luciferase expression – cell-based, luminescence, HEK293, triplicate, confirmation (AID 652008); details: HEK293 GAL4-SRC2 luciferase reporter, at 8.9 µM, stronger effect = higher value
# [7] = tested on: DAF-12 nuclear receptor (Heterodera glycines), GAL4-LBD fusion; test: hgDAF-12 GAL4 fusion reporter activation, retest – cell-based, luminescence, HEK293, GAL4-LBD fusion, confirmation (AID 743050;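 active = mean activation over triplicate wells above the hit cutoff derived from the earlier primary screen, cut at about 11% in these data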); details: HEK293 GAL4-hgDAF12 luciferase reporter, agonist mode; at 6.8 µM; stronger effect = higher value
# [8] = target: Oxysterols receptor LXR-beta (Homo sapiens) (UniProt P55055); test: nonspecific reporter activation via LXR – cell-based, luminescence, HEK293, H. glycines campaign, counter-screen for hgDAF-12 agonist project, confirmation (AID 743051;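 active = mean activation of the triplicate above a set limit carried over from the primary screen, none filed active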); details: HEK293 Gal4-LXR luciferase reporter, 24 h; at 6.8 µM; stronger effect = higher value
# [9] = BSA probe fluorescence interference – biochemical, TAMRA-labeled BSA, counter-screen for TCR-CD3 interaction inhibitor project (AID 652035; in the data active = inhibition above about 23%); details: TAMRA-labeled BSA probe fluorescence counterscreen; at 9.4 µM; stronger effect = higher value
# [10] = tested on: T-cell receptor (TCR)-CD3 interaction, human; test: blockers of TCR binding to CD3 – biochemical, fluorescence, TAMRA-labeled TCR probe, confirmation (AID 652036; in the data active = inhibition above about 19%); details: TAMRA-labeled TCR probe fluorescence binding assay; at 9.4 µM; stronger effect = higher value
# [11] = reduced OD of V66 E. coli with T4 gene 2 phage – absorbance, RecBCD inhibitor project, confirmation (AID 651982;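 active = mean inhibition over triplicates exceeding the hit threshold derived in the original primary screen, cut at about 11% in these data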); details: E. coli V66 + T4 2- phage, growth OD; at 11.9 µM; stronger effect = higher value
# [12] = bacterial growth inhibition – absorbance, high throughput, counter-screen for RecBCD inhibitor project (AID 651983; in the data active = inhibition above about 20%); details: E. coli viability, absorbance (OD) growth; at 11.9 µM; stronger effect = higher value
# [13] = reduced optical density, T4-challenged addAB+ bacteria – absorbance, E. coli V3065, T4 phage, counter-screen for RecBCD inhibitor project, confirmation (AID 651984;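 active = mean inhibition above the solvent-only control wells' mean plus 3 SD, cut at about 22% in these data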); details: E. coli expressing H. pylori AddAB + T4 phage, OD growth; at 11.9 µM; stronger effect = higher value
# Sequence of Steroidogenic factor 1 (Homo sapiens) (Q13285 whole entry, looked up, the tested form may be a part): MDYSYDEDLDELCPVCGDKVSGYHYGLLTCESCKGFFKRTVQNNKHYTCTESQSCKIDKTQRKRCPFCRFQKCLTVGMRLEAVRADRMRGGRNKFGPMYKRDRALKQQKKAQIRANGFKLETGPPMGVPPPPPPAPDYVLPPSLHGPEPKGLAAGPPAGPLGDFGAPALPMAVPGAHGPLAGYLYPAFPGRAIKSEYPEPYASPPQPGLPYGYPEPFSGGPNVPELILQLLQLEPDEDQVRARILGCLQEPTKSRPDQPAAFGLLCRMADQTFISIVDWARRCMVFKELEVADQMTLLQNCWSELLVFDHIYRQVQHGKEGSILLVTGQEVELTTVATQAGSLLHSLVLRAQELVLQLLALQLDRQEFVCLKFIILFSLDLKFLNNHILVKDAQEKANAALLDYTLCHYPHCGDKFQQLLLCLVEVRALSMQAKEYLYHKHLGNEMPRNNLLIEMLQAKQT
# Sequence of Nuclear receptor coactivator 2 (Homo sapiens) (Q15596 whole entry, looked up, the tested form may be a part): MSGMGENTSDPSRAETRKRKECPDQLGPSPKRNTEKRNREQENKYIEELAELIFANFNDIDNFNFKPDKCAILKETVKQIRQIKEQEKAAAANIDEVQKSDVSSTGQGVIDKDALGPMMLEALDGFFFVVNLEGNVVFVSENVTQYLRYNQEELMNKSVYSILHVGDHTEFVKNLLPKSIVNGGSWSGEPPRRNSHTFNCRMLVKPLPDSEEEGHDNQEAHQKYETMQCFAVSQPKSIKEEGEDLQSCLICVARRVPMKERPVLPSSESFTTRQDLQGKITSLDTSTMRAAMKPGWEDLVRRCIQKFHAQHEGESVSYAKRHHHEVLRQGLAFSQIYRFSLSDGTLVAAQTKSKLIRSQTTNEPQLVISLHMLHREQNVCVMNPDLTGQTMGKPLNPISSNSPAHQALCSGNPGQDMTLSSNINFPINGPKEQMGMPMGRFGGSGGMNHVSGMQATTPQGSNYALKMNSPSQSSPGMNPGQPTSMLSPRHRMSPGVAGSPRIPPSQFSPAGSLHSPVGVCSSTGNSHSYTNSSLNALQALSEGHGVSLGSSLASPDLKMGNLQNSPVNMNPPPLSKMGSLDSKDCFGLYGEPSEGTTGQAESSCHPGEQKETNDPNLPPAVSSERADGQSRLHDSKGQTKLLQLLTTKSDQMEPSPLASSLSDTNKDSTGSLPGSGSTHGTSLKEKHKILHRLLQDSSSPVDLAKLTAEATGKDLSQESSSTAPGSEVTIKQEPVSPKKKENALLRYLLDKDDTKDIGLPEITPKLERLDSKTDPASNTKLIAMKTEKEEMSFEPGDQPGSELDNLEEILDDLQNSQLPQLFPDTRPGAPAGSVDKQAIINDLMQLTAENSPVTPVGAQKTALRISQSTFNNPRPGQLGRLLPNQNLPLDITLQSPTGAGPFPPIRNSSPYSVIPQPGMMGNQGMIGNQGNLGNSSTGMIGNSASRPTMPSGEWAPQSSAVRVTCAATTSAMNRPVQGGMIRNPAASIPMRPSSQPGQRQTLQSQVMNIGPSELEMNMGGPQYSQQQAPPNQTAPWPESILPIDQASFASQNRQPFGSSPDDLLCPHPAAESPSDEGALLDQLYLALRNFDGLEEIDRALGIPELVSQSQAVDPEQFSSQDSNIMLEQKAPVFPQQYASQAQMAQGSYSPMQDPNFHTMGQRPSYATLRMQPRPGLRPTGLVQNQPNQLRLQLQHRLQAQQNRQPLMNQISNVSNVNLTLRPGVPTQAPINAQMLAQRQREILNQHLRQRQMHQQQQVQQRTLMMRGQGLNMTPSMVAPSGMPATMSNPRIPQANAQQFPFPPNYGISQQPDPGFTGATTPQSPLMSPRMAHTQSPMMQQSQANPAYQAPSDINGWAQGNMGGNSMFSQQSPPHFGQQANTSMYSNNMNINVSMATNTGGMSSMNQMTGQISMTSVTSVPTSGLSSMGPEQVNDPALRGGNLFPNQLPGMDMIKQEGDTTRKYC
# Sequence of Nuclear receptor subfamily 5 group A member 2 (Homo sapiens) (O00482 whole entry, looked up): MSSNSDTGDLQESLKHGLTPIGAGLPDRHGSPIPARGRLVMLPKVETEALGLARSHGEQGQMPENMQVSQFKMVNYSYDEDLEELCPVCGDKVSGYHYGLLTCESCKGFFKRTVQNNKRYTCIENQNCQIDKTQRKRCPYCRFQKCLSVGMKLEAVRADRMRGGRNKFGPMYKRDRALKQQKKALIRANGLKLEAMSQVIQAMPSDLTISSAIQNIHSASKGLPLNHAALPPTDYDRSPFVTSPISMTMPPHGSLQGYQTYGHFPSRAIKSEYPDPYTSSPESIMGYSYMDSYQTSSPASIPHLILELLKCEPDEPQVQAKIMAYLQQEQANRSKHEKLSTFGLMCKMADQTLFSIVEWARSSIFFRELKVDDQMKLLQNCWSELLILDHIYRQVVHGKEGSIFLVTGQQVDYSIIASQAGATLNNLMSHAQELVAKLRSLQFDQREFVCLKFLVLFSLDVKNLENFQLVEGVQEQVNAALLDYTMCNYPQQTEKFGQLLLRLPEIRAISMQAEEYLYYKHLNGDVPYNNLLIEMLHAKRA
# Sequence of Oxysterols receptor LXR-beta (Homo sapiens) (P55055 whole entry, looked up, the tested form may be a part): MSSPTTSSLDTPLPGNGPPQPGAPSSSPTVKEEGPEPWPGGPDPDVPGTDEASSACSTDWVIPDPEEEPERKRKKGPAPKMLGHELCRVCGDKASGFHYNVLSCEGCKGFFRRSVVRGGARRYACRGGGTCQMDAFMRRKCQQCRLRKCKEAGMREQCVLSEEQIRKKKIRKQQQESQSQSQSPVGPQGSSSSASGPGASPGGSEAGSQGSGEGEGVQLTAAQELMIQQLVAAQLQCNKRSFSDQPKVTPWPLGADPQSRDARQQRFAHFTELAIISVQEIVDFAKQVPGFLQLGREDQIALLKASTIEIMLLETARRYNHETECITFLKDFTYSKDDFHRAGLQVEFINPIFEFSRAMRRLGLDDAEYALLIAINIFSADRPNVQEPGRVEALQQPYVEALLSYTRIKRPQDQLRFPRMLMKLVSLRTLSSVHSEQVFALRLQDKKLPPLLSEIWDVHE
smiles,measurement,setting,value
CC[n+]1c(/C=C/C=C/c2ccc(N(C)C)cc2)sc2ccccc21,inhibition,[1],54% (active)
same,inhibition,[2],104% (active)
same,inhibition,[3],86.4% (active)
same,inhibition,[4],86.5% (active)
C[C@@H]1O[C@@H](O[C@H]2C[C@@H](O)[C@]3(CO)[C@H]4[C@H](O)C[C@]5(C)[C@@H](C6COC(=O)C6)CC[C@]5(O)[C@@H]4CC[C@]3(O)C2)[C@H](O)[C@H](O)[C@H]1O (some centres not stated),inhibition,[1],92.4% (active)
same,inhibition,[2],103% (active)
same,inhibition,[3],87.3% (active)
same,inhibition,[4],66.4% (active)
COc1ccc(S(=O)(=O)N2Cc3cnnn3-c3ccccc3C2C#N)cc1 (configuration not stated),inhibition,[5],1.55%
same,inhibition,[6],-21%
O=Cc1cn(Cc2ccc(F)cc2Cl)c2ccccc12,inhibition,[5],14.2%
same,inhibition,[6],26.5%
O=C(N/N=C/c1c(O)n(Cc2ccccc2)c(=O)[nH]c1=O)c1ccccc1,activation,[7],1.81%
same,activation,[8],0.01%
COC(=O)C1=C(c2ccc(-c3ccccc3)c(F)c2)C[C@@H]2CC[C@H]1N2C(=O)NCc1ccc(F)cc1,inhibition,[5],-5.9%
same,inhibition,[6],2.93%
COC(=O)C1=C(C(=O)OC)C2c3ccccc3C1c1ccccc12,inhibition,[5],12.3%
same,inhibition,[6],2.05%
CC(=O)OC1CC(OC2C(O)CC(OC3C(O)CC(OC4CCC5(C)C(CCC6C5CCC5(C)C(C7=CC(=O)OC7)CCC65O)C4)OC3C)OC2C)OC(C)C1OC1OC(CO)C(O)C(O)C1O (configuration not stated),inhibition,[1],94.6% (active)
same,inhibition,[2],109% (active)
same,inhibition,[3],96.6% (active)
same,inhibition,[4],92.5% (active)
same,inhibition,[5],67.4% (active)
same,inhibition,[6],54.4% (active)
C=C1C(=O)O[C@H]2C[C@@H](C)[C@@H]3C=CC(=O)[C@@]3(C)C[C@H]12,inhibition,[5],69.4% (active)
same,inhibition,[6],23%
CC/C(=N\NC(=O)c1ccccc1O)c1c(O)n(Cc2ccccc2)c(=O)[nH]c1=O,inhibition,[9],-6.16%
same,inhibition,[10],29.4% (active)
Cc1ccccc1CN1Cc2cnnn2-c2ccccc2C1C#N (configuration not stated),inhibition,[5],39.8% (active)
same,inhibition,[6],48.8% (active)
COc1ccc2c3c1O[C@H]1C(=O)CC[C@H]4[C@@H](C2)N(C)CC[C@]314,inhibition,[5],-4.81%
same,inhibition,[6],-28.4%
FC(F)(F)c1ccccc1N1CC1c1ccncc1 (configuration not stated),inhibition,[5],-14.4%
same,inhibition,[6],-11.4%
CCOP(=O)(OCC)c1cccc(OP(=O)(c2cccc([N+](=O)[O-])c2)c2cccc([N+](=O)[O-])c2)c1,inhibition,[5],-4.6%
same,inhibition,[6],-32.1%
COc1cc(CC(C)N)c(OC)cc1I (configuration not stated),inhibition,[5],-16.9%
same,inhibition,[6],8.7%
CCOC(=O)C1(CCc2ccccc2)CCN(Cc2cccc3cnccc23)CC1,inhibition,[5],10.4%
same,inhibition,[6],9.69%
CCN1CCN(S(=O)(=O)c2ccc(Cl)c(C(=O)Nc3ccc(C(=O)N(CC)CC)cc3)c2)CC1,inhibition,[5],-10.1%
same,inhibition,[6],2.66%
C[C@@H]1O[C@@H](O[C@@H]2C=C3CC[C@@H]4C(CC[C@]5(C)[C@@H](c6ccc(=O)oc6)CC[C@]45O)[C@@]3(C)CC2)[C@H](O)[C@H](O)[C@H]1O (some centres not stated),inhibition,[1],97.1% (active)
same,inhibition,[2],111% (active)
same,inhibition,[3],98.8% (active)
same,inhibition,[4],95.6% (active)
same,inhibition,[5],67.9% (active)
same,inhibition,[6],69.7% (active)
CC(=O)OC(C)(C)/C=C/C(=O)C(C)(O)C1[C@H](O)C[C@@]2(C)C3CC=C4C(CC[C@@H](O)C4(C)C)[C@]3(CO)C(=O)C[C@]12C (some centres not stated),inhibition,[5],31.1%
same,inhibition,[6],55.2% (active)
CN1C(=O)C[N+]([O-])=C(c2ccccc2)c2cc(Cl)ccc21,inhibition,[5],13.7%
same,inhibition,[6],0.34%
O=C1NC(=O)N(Cc2ccco2)C(=O)/C1=C/C=C/c1ccco1,inhibition,[5],8.52%
same,inhibition,[6],-57.3%
CN(Cc1cccc(-c2cccnc2)c1)C(=O)Oc1ccc([N+](=O)[O-])cc1,inhibition,[5],2.36%
same,inhibition,[6],49.7% (active)
Cc1nc2cc(-c3ccc(Cl)cc3)nn2c(C)c1CCC(=O)N1CCC2(CC1)OCCO2,inhibition,[5],16.4%
same,inhibition,[6],70.5% (active)
COC1C(O)C(C)OC(OC2CCC3(C)C(CCC4C3C(O)CC3(C)C(C5=CC(=O)OC5)CCC43O)C2)C1O (configuration not stated),inhibition,[1],97.3% (active)
same,inhibition,[2],110% (active)
same,inhibition,[3],98.8% (active)
same,inhibition,[4],91.1% (active)
same,inhibition,[5],57.6% (active)
same,inhibition,[6],22.7%
COC1=C(C)C(=O)C2=C(C1=O)C(CO)N1C(C#N)C3CC4C(C1C2N1CCOC41)N3C (configuration not stated),inhibition,[1],86.5% (active)
same,inhibition,[2],106% (active)
same,inhibition,[3],96.2% (active)
same,inhibition,[4],95.3% (active)
same,inhibition,[5],41.7% (active)
same,inhibition,[6],57% (active)
CC(=O)OC1C(O)C(C)OC(OC2C(OC(=O)C3CCC4C(C3)OC3(CC(OC(=O)/C=C/c5ccccc5)C(C)CO3)C43CO3)OC(C)C(O)C2OC(C)=O)C1O (configuration not stated),inhibition,[1],96.1% (active)
same,inhibition,[2],109% (active)
same,inhibition,[3],97.5% (active)
same,inhibition,[4],97.4% (active)
same,inhibition,[5],79.4% (active)
same,inhibition,[6],75.2% (active)
c1cncc(-c2ccc3n2Cc2cnnn2-c2ccccc2-3)c1,inhibition,[5],11%
same,inhibition,[6],21.8%
O=[N+]([O-])c1ccc(N2CCCC(C(F)(F)F)C2)c2ccncc12 (configuration not stated),inhibition,[5],10.6%
same,inhibition,[6],34.3%
CCc1nnc(NS(=O)(=O)c2ccc(N=Cc3c(O)n(-c4ccccc4)c(=O)[nH]c3=O)cc2)s1,inhibition,[11],11.7% (active)
same,inhibition,[12],7.85%
same,inhibition,[13],32.1% (active)
C[C@@H]1C[C@@H]([C@H](O)CC2CC(=O)NC(=O)C2)C(=O)[C@@H](C)C1,inhibition,[2],109% (active)
same,inhibition,[3],97.9% (active)
same,inhibition,[5],48% (active)
same,inhibition,[6],59.3% (active)
